According to PubChem BioAssay:

The compounds below were run on wheat germ agglutinin (Triticum aestivum), Alexa647-labelled (assay: wheat germ agglutinin binders on compound microarrays, profiling panel, artefact control for SMM control-protein annotation, biochemical, small-molecule microarray, 635/667 nm fluorescence (AID 1140;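 note: score merges 667 nm feature emission with signal to noise over triplicate slides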)). Settings: WGA-A647 binding, 635 nm fluorescence, higher = more signal.

Row | SMILES | composite z-score
1 | CN1C=C(C(=O)OCCS(C)(=O)=O)C(C(=O)OCCS(C)(=O)=O)=CC(c2ccc(CO)cc2)=CC1c1cccs1 (stereo not drawn) | 0.21
2 | CS(=O)(=O)CCOC(=O)C1=CC(CCCO)=CC(C2CC2)N(Cc2cccc(OC(F)(F)F)c2)C=C1C(=O)OCCS(C)(=O)=O (stereo not drawn) | 0.927
3 | CC(C)[C@H]1NC(=O)[C@@]23C(=O)N[C@@H](Cc4ccccc4)C2[C@H](C)[C@@]2(C)O[C@H]2C3/C=C/C/C=C\CNC(=O)[C@H](Cc2ccccc2)NC1=O (stereo partly drawn) | 0.489
4 | Cc1ccc(S[C@]2(C(=O)NCc3ccccc3)CC(=O)N(Cc3cc(C(F)(F)F)cc(C(F)(F)F)c3)[C@@H]2c2ccc(CO)cc2I)cc1 | -0.799
5 | CN(C)C(=O)[C@@]1(Cc2ccccc2N=[N+]=[N-])N=C(c2ccc(OCCCO)cc2)O[C@H]1c1ccccc1 | 1.22
6 | COCC1=C2[C@@H](CCc3ccccc3)OB(O)C[C@@H]2[C@@H]2C(=O)N(C)C(=O)[C@@H]2C1 | -0.098
7 | O=C1C2C=CC(C(O)c3ccco3)N(Nc3ccccc3)C2C(=O)N1c1ccccc1 (stereo not drawn) | 0.46
8 | NC(=O)[C@H]1[C@@H]2C(=O)O[C@@H](c3ccccc3)[C@@H](c3ccccc3)N2[C@@H](c2ccc(O)cc2)[C@]12C(=O)Nc1ccc(C#CC3=CCCCC3)cc12 | 0.548
9 | C=C(/C(=C/C[C@@H](OC(=O)c1ccncc1)c1cccc(OCCO)c1)c1cnc2ccccc2c1)C(C)C | 1.29
10 | CC(C)[C@H]1NC(=O)[C@@]23C(=O)N[C@@H](Cc4ccccc4)C2[C@H](C)[C@@]2(C)O[C@H]2C3/C=C/CCC/C=C/CNC(=O)[C@H](Cc2ccccc2)NC1=O (stereo partly drawn) | -0.755
11 | C=C(COC)/C(=C/C[C@@H](OC(C)=O)c1ccc(CO)o1)c1cc(C(=O)OC)ccc1OC | -0.188
12 | C=CCC(OC(C)=O)[C@@H]1[C@@H](N(Cc2cccc3ccccc23)C(=O)Cc2ccc(F)cc2)c2cc(OCCCO)ccc2N1C(=O)c1ccc(-c2ccccc2)cc1 (stereo partly drawn) | 0.507
13 | CC(=O)NCCCC[C@@H]1NC(=O)[C@H]2C[C@@H](C(=O)NCCCCCNC(=O)CS)[C@@H](c3cccc(OCCO)c3)N2C1=O | 0.29
14 | COCCOC(=O)N1C(=O)[C@@]2(c3cc(C#CCC(C(=O)OC)C(=O)OC)ccc31)[C@H](c1ccc(O)cc1)N1[C@H](c3ccccc3)[C@H](c3ccccc3)OC(=O)[C@H]1[C@@H]2C(=O)NC[C@H](O)c1ccccc1 | 1.03
15 | Cc1ccccc1C(O)C1C=CC2C(=O)N(c3ccccc3)C(=O)C2N1Nc1ccc([N+](=O)[O-])cc1 (stereo not drawn) | 0.515
16 | Cc1cccc([C@H]2C[C@H]3C(Br)=C[C@@H]2C(=O)[C@]32CO2)c1 | -0.278
17 | CCOC(=O)C=Cc1ccccc1O | 0.404
18 | CCOC(=O)C1=CCC(c2ccccc2)N(S(=O)(=O)c2ccc([N+](=O)[O-])cc2)C1 (stereo not drawn) | 0.599
19 | C=C(CCCC)C(=O)CC[C@@H](OC(=O)c1cccnc1)c1ccc(OCCO)cc1 | 0.363
20 | CC(C)C[C@@H]1NC(=O)CNC(=O)[C@@]23C(=O)N[C@@H](Cc4ccccc4)C2[C@H](C)[C@@]2(C)O[C@H]2C3/C=C/C/C=C\CNC1=O (stereo partly drawn) | -0.0197
21 | [N-]=[N+]=Nc1ccccc1C[C@@]1(C(=O)O)N=C(c2ccc(OCCCO)cc2)O[C@@H]1c1ccccc1N=[N+]=[N-] | 1.44
22 | CCCCC(=O)N(CCN1CCOCC1)[C@@H]1CC(C(=O)NCCO)=C[C@H](Oc2c(I)cc(CO)cc2OC)[C@H]1O | 0.0626
23 | COc1ccc(C#Cc2ccc3c(c2)[C@]2(C(=O)N3)[C@H](C(=O)N3CCCCCCC3)[C@H]3C(=O)O[C@H](c4ccccc4)[C@H](c4ccccc4)N3[C@@H]2c2ccc(O)cc2)cc1 | 0.983
24 | CCOC(=O)C1=C[C@@H](c2ccccc2)N(S(=O)(=O)c2ccc(C)cc2)[C@H]1c1ccccc1 | 0.197
25 | COCCOC(=O)N1C(=O)[C@@]2(c3cc(C#CCCO)ccc31)[C@H](C(N)=O)[C@H]1C(=O)O[C@H](c3ccccc3)[C@H](c3ccccc3)N1[C@@H]2c1ccc(OCCO)cc1 | 0.583
26 | C=C(/C(=C/C[C@@H](OC(C)=O)c1ccc(CO)o1)c1cc(C(=O)OC)ccc1OC)C(C)C | 0.427
27 | CCCCCCCCCCC(O)C1C=CC2C(=O)N(C)C(=O)C2N1Nc1cc(OC)c(OC)c(OC)c1 (stereo not drawn) | 0.458
28 | C=CCC(OC(C)=O)[C@@H]1[C@@H](N(Cc2ccc(-c3ccccc3)cc2)C(=O)Cc2ccc(F)cc2)c2cc(OCCCO)ccc2N1C(=O)Cc1ccc2ccccc2c1 (stereo partly drawn) | 0.139
